High-throughput results (PubChem)
A selection: hits, their analogues and other compounds. The true share with any hit is near 17%.
TDP1 cell CPT: qHTS for Inhibitors of human tyrosyl-DNA phosphodiesterase 1 (TDP1): qHTS in cells in presence of CPT; 12% of 420,000 active; Potency, µM (highest dose often 46.2 µM), actives largely listed as inhibitors; chicken DT40 Tdp1-/-;hTDP1 cells + 20 nM CPT, ATP luminescence, 48 h; note: nearly all actives have a fitted effect of over 55% in size
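Cell growth measured by CellTiter-Glo luminescence after a minimum 48 h, 37 C compound exposure with 20 nM CPT in Tdp1-knockout DT40 cells stably expressing hTDP1, seeded 400/well; qHTS titration format.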
HT1080 IDH1KD tx: qHTS for induction of synthetic lethality in tumor cells producing 2HG: qHTS for the HT-1080-IDH1KD cell line; HT-1080 IDH1 knockdown viability, ATP luminescence, 48 h; Potency, µM (series often up to 46.1 µM), most hits filed as cytotoxic; 2% of 360,000 active
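Knockdown cells (IDH1KD HT-1080) received compounds 2 h after plating at 750 cells/well and were kept 48 h at 37 °C in 5% FBS RPMI. A CellTiter-Glo luminescence read gave % activity for curve fitting.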
TGFb SMAD3 inh: qHTS for Inhibitors of TGF-b. HepG2 CAGA-GFP TGF-b/SMAD3 reporter, GFP fluorescence, 18 h; TGF-beta stimulated, 500 pg/mL final. Potency, µM (series often up to 46.1 µM), usual class: inhibitors. 1.2% of 410,000 active; note: nearly all actives have a fitted effect of over 65% in size
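Cell-based qHTS in HEPG2 carrying a CAGA-GFP Smad reporter; compounds added before 500 pg/mL final TGF-beta, 18 h incubation at 37 degrees C, GFP fluorescence quantified per cell by imaging cytometry.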
HepG2 tox-1: qHTS for Inhibitors of TGF-b: Cytotox Counterscreen; HepG2 CAGA-GFP viability, ATP luminescence, 18 h; Potency, µM (highest dose often 46.1 µM), actives largely listed as cytotoxic; 0.76% of 410,000 active; AID 588856, 2011
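CellTiter-Glo luminescence gave cytotoxicity after 18 hours at 37 degrees C. The cells were HepG2 CAGA-GFP in 1% FBS DMEM, stimulated with 500 pg/mL TGF-beta after compound addition. %Activity was normalised to no-cell wells (complete cell-killing) and DMSO (no toxicity), and curves were fitted and classified.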
HT1080NT lethal: qHTS for induction of synthetic lethality in tumor cells producing 2HG: qHTS for the HT-1080-NT fibrosarcoma cell line | 1.6% of 360,000 active | Potency, µM (top dose mostly 46.1 µM), actives largely listed as cytotoxic | HT-1080-NT fibrosarcoma viability, CellTiter-Glo ATP luminescence, 48 h;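 note: NT is the 2HG producing partner of a matched IDH1 knockdown line; nearly all actives have a fitted effect of over 55% in size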
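Luminescent CellTiter-Glo readout after 48 hours of compound exposure at 37 degrees C defined viability of HT-1080-NT cells. Activity was normalized to DMSO wells and cell-free media wells; concentration-response curves were fitted and assigned curve classes.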
DT40 TDP1 no CPT: qHTS for Inhibitors of human tyrosyl-DNA phosphodiesterase 1 (TDP1): qHTS in cells in absence of CPT; DT40 Tdp1-/- hTDP1 cells, no CPT, ATP luminescence, 48 h; 15% of 420,000 active; AID 686978, 2013; Potency, µM (doses to about 46.2 µM), most hits filed as inhibitors; note: nearly all actives have a fitted effect of over 55% in size
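Compound effects on proliferation are scored in DT40 Tdp1-/-;hTDP1 cells in the absence of CPT. ATP levels (CellTiter-Glo luminescence) are recorded after a ≥48 hr, 37 °C incubation.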
TGFb CAGA inh: qHTS for Inhibitors of TGF-b: Confirmation of Cherry Picks; AID 720534, 2013; shares compounds with TGFb SMAD3 inh; HepG2 CAGA-GFP TGF-b reporter, GFP fluorescence, 18 h; cells stimulated with TGF-beta, 500 pg/mL; 63% of 1,600 active; Potency, µM (series often up to 46.1 µM), most hits filed as inhibitors; note: nearly all actives have a fitted effect of over 65% in size
HepG2 tox-2: qHTS for Inhibitors of TGF-b: Cytotox Counterscreen for Cherry Picks | shares compounds with TGFb SMAD3 inh | HepG2 CAGA-GFP viability, ATP luminescence, 18 h; cells stimulated with TGF-beta, 500 pg/mL | Potency, µM (highest dose often 46.1 µM), most hits filed as inhibitors | 27% of 1,600 active | AID 720535, 2013; note: nearly all actives have a fitted effect of over 70% in size
TGFb CCL64 inh: qHTS for Inhibitors of TGF-b: CCL64 Cells Orthogonal Assay for Cherry Picks | shares compounds with TGFb SMAD3 inh | CCL64 CAGA-GFP reporter, TGF-b stimulated, GFP fluorescence, 18 h | Potency, µM (series often up to 46.1 µM), hits mostly inhibitors | 41% of 1,600 active; note: nearly all actives have a fitted effect of over 65% in size
COP TGFb inh: qHTS for Inhibitors of TGF-b: Hit Validation in HepG2 Cells using COP promoter; shares compounds with TGFb SMAD3 inh; HepG2 COP-GFP TGF-b reporter, GFP fluorescence, 18 h; cells stimulated by added recombinant TGF-beta; Potency, µM (highest dose often 46.1 µM), most hits filed as inhibitors; 3% of 1,600 active; AID 720537, 2013; note: nearly all actives have a fitted effect of over 70% in size
A number is an active result; 0 = inactive; ? = inconclusive; - = no result shown. Calls come from the whole dose curve; as a rule, active = well fitted curve in the direction sought with a large enough effect; inconclusive = small, poorly fitted or top-dose-only effect, or another doubt; inactive = no such curve, though single readings can be large; an effect the other way counts as inactive or inconclusive.

SMILES | TDP1 cell CPT | HT1080 IDH1KD tx | TGFb SMAD3 inh | HepG2 tox-1 | HT1080NT lethal | DT40 TDP1 no CPT | TGFb CAGA inh | HepG2 tox-2 | TGFb CCL64 inh | COP TGFb inh
CN(C)S(=O)(=O)c1cc(NC(=O)CSc2nn(-c3ccc(Cl)cc3)c(=S)s2)ccc1Cl | ? | ? | 11.2µM | 0 | ? | ? | 3.66µM | ? | ? | 0
Cc1ccc(NC(=O)CN2CCC(Cc3ccccc3)CC2)cc1S(=O)(=O)N(C)C | ? | ? | 16µM | 0 | ? | ? | 13µM | ? | ? | 0
Cc1cc(C)cc(C(=O)n2nc(C)c(S(=O)(=O)N3CCOCC3)c2C)c1 | 0 | - | 0 | 0 | - | 0 | - | - | - | -
O=C(Nc1cccc(Cl)c1)c1cc(N=Nc2ccc([N+](=O)[O-])cc2Cl)ccc1O | 5.17µM | 0 | ? | 0 | 0 | 2.59µM | 4.61µM | 5.17µM | 2.31µM | 0
O=C(NCc1ccc(Cl)cc1)c1ccc2nc[nH]c2c1 | 0 | 0 | 0 | 0 | 0 | 0 | - | - | - | -
CN1CCN(S(=O)(=O)c2ccc(Sc3nc4ccccc4[nH]3)c3nsnc23)CC1 | 0 | 0 | 10µM | 0 | 0 | 0 | 0 | 0 | 0 | 0
c1ccc(CNc2nc(NCCc3ccncc3)c3sccc3n2)cc1 | 18µM | ? | 2.2µM | 0 | ? | 10µM | 1.5µM | 7.3µM | 4.6µM | 0
O=C(O)c1cc(-c2ccc(-c3c(-c4ccc5c(c4)OCO5)noc3-c3ccsc3)cc2)nc2ccccc12 | ? | 0 | ? | 0 | 0 | ? | 16µM | ? | 18µM | 0
Cc1cc(Cl)ccc1OCC(=O)Nc1c(Cl)ccc2nsnc12 | - | - | 0 | 0 | - | - | - | - | - | -
CSc1nc(SCC(=O)NCc2ccco2)c2c3c(sc2n1)CN(C)CC3 | 0 | 0 | 0 | 0 | 0 | 0 | - | - | - | -
C/C(=N\NC(=O)c1ccc(OC2CCCC2)cc1)c1ccc(O)cc1 | ? | 0 | 0 | 0 | 0 | ? | - | - | - | -
O=C(Nc1ccccc1C(=O)Nc1nnc(C(F)(F)F)s1)c1ccccc1Cl | ? | 10.3µM | 3.55µM | 0 | 10.3µM | 16.4µM | 5.8µM | 4.11µM | 6.51µM | 0
NC(=O)c1sc(-c2ccsc2)cc1NS(=O)(=O)c1ccc(C(F)(F)F)cc1 | 0 | 0 | ? | 0 | 0 | ? | 23µM | ? | ? | 0
COc1ccc(C(=O)COC(=O)c2ccc(OC)c(OC)c2)cc1OC | 0 | 0 | 0 | 0 | 0 | 0 | - | - | - | -
CCOC(=O)c1sc(NC(=O)Nc2ccc(Cl)cc2)cc1C | 5.8µM | ? | 5.6µM | 0 | ? | 3.7µM | ? | ? | 16µM | 0
O=c1cc(-c2ccc(F)cc2)nc(SCc2nc(-c3cccc(Cl)c3)no2)[nH]1 | 0 | - | 0 | 0 | - | ? | - | - | - | -
COc1ccc(OC)c(N(CC(=O)NCCc2ccc(OC)c(OC)c2)S(=O)(=O)c2ccccc2)c1 | ? | 0 | 0 | 0 | 0 | ? | - | - | - | -
Cc1cccc(CN2CCCC(C(=O)c3ccc4c5c(cccc35)CC4)C2)n1 (stereo unspecified) | 16.4µM | ? | 10µM | 0 | ? | 13µM | ? | ? | ? | 0
CCOC(=O)c1[nH]c(C)c(C(=O)OCC(=O)NCc2ccc(OC)c(OC)c2)c1C | ? | 0 | 0 | 0 | 0 | ? | - | - | - | -
CCCc1cc(C(=O)Nc2cccc(-c3nn[nH]n3)c2)sc1C | 0 | 0 | 0 | 0 | 0 | 0 | - | - | - | -
CN(C(=O)CSCC(=O)O)C1CCCCC1 | 0 | 0 | 0 | 0 | 0 | 0 | - | - | - | -
COc1ccc(C(=O)C(CN2CCOCC2)c2ccccc2)cc1F (stereo unspecified) | 4.11µM | 11.6µM | 3.98µM | 0 | ? | 2.59µM | ? | 14.6µM | 7.31µM | 0
O=C1Nc2ccccc2S/C1=C/Nc1cccc(Cl)c1 | ? | ? | 0 | 0 | ? | ? | - | - | - | -
CCOC(=O)C1=CCN(S(=O)(=O)c2ccc(C)cc2)C1c1cccc(Cl)c1 (stereo unspecified) | ? | ? | 10µM | 0 | 0 | 23.1µM | 23.1µM | 0 | 0 | 0
COCCNC(=O)C(=O)NCC(c1cccnc1)N1CCN(c2ccccc2F)CC1 (stereo unspecified) | 0 | - | 0 | 0 | - | 0 | - | - | - | -
COc1ccc(NC(=O)[C@@H]2CC=C[C@@H]3CCN(Cc4ccc(Cl)c(Cl)c4)C(=O)[C@@H]32)cc1 | ? | ? | 13µM | 0 | 0 | ? | 2.9µM | 0 | 29µM | 0
COc1ccccc1C(=O)NNC(=O)c1ccc(Br)cc1 | 0 | 0 | 0 | 0 | 0 | 0 | - | - | - | -
CCOC(=O)C1CCN(C(=O)CCNS(=O)(=O)c2ccc3c(c2)CCN3C(=O)CC)CC1 | 0 | 0 | 0 | 0 | 0 | 0 | - | - | - | -
C/C(=N\NC(=O)c1ccccc1OCc1ccc(F)cc1)c1ccccn1 | 4.61µM | ? | 11.2µM | 0 | ? | 5.17µM | 14.6µM | ? | 8.2µM | 0
CCOC(=O)C1=CCN(S(=O)(=O)c2ccccc2F)C1c1cccc(Cl)c1 (stereo unspecified) | ? | 0 | 11.2µM | 0 | 0 | ? | ? | 0 | ? | 0
